# Measurements: PubChem BioAssay (Tox21)
# Inconclusive results are not listed. A call without a number means that no potency is given here. Activity calls are given as the source filed them. The call rests on the fitted dose curve; in most records, active means well fitted cell-killing curve with a large enough effect in the repeat runs; inconclusive means weak or mixed curves, or effect the other way; inactive means no such curve, though single readings can be large or run the other way.
# Experiment: qHTS assay to identify small molecule agonists of the vitamin D receptor (VDR) signaling pathway - cell viability counter screen (AID 743224); further: nearly all actives have a fitted effect of over 50% in size
# Settings: VDR-bla HEK293T viability, CellTiter-Glo luminescence, 16 h; series mostly up to 62.6 µM
# Excerpt: U.S. Tox21 Program National Center for Advancing Translational Sciences [NCATS] NIH Chemical Genomics Center [NCGC] U.S. Environmental Protection Agency [EPA] National Institutes of Environmental Health Sciences [NIEHS] National Toxicology Program [NTP] U.S. Food and Drug Administration [FDA] Tox21 Assay Overview: The vitamin D receptor (VDR), a member of nuclear hormone receptor superfamily, plays a critical role in calcium homeostasis and bone metabolism. It is also involved in cell differentiation and growth, and thrombogenicity. […] The cytotoxicity of the Tox21 compound library against the VDR-bla cell line was tested in parallel by measuring the cell viability using CellTiter-Glo assay (Promega, Madison, WI) in the same wells.
# Tox21 Assay Protocol Summary: VDR-bla cells were dispensed at 2,000 cells/6 uL/well into black wall/clear-bottom 1536-well plates using a Multidrop Combi (Thermo Fisher Scientific, Waltham, MA) dispenser. After the assay plates were incubated at a 37C and 5% CO2 for 4 h, 23 nL of compounds dissolved in DMSO, positive controls or DMSO only was transferred to the assay plate by a Pintool station (Kalypsys, San Diego, CA). The plates were incubated at 37C and 5% CO2 for 16 h. After 1 uL of LiveBLAzerTM B/G FRET substrate was added using a Bioraptr Flying Reagent Dispenser (FRD) workstation (Beckman Coulter, Indianapolis, IN, USA), the plates were incubated at room temperature for 2 h, and fluorescence intensity was measured by an Envision plate reader (PerkinElmer, Shelton, CT). For cell viability readout that measures cytotoxicity, 3 ul/well of CellTiter-Glo reagent was added into the assay plates using a FRD. After 30 min incubation at room temperature, the luminescence intensity in the plates was measured using a ViewLux (PerkinElmer) plate reader.
row,Structure (SMILES),Potency
1,O=C1CCCC(=O)O1,inactive
2,CCCC(=O)C(C)=O,inactive
3,CCC(C=O)CC,inactive
4,CCCCCCCCC1CCC(=O)O1 (stereo not given),inactive
5,CCCCCOC(=O)CCC,inactive
6,O=C(NCCN1CCOCC1)c1ccc(Cl)cc1,inactive
7,CN=C(NC#N)Nc1ccc(C2=NNC(=O)CC2C)cc1 (stereo not given),inactive
8,Cc1ccccc1OCC(O)CO (stereo not given),inactive
9,CC(C)(C)c1cc(CCC(=O)NN)cc(C(C)(C)C)c1O,inactive
10,COCCOC(=O)C1=C(C)NC(C)=C(C(=O)OC(C)C)C1c1cccc([N+](=O)[O-])c1 (stereo not given),inactive
11,NCCS,inactive
12,NC(CO)C(=O)NNCc1ccc(O)c(O)c1O (stereo not given),inactive
13,CCOc1cc(NC(C)=O)ccc1C(=O)OC,inactive
14,O=C1c2cccc3c2[C@H](CCC3)CN1[C@@H]1CN2CCC1CC2,inactive
15,N[C@@H](CCC(=O)Nc1ccc([N+](=O)[O-])cc1)C(=O)O,inactive
16,CCCCOCCOC(=O)COc1nc(Cl)c(Cl)cc1Cl,inactive
17,Cc1cccc(C)c1OCC(C)N (stereo not given),inactive
18,Cc1ccccc1N=O,inactive
19,Nc1ccc([N+](=O)[O-])c(N)c1,inactive
20,CC(CN)CC(C)(C)CCN (stereo not given),inactive

row,Structure (SMILES),Potency
1,COCCOCCOCCOCCOCCO,inactive
2,Cc1cccc(C)c1NC(=O)c1ccccc1C(=O)O,inactive
3,CCCCCCCCCCl,inactive
4,CCOCCOC(=O)/C=C/c1ccc(OC)cc1,inactive
5,CN(C)CCOCCO,inactive
6,O=C(O)Cc1cn(-c2ccccc2)nc1-c1ccc(Cl)cc1,inactive
7,Cc1nc2n(c(=O)c1CCN1CCC(c3noc4cc(F)ccc34)CC1)CCC[C@H]2O,inactive
8,CCOC(=O)CC(=O)c1ccccc1,inactive
9,CCCCCCCCOS(=O)(=O)O,inactive
10,CC(=O)Nc1ccc(S(=O)(=O)Nc2ccc([N+](=O)[O-])cc2)cc1,inactive
11,C=C(C)C(=O)OCc1ccccc1,inactive
12,c1ccc2nccnc2c1,inactive
13,Nc1nnc(-c2cccc(Cl)c2Cl)c(N)n1,inactive
14,O=C1CC(c2ccc(Cl)cc2)CC(=O)N1,inactive
15,CC(=O)Nc1ccc(S(=O)(=O)Cl)cc1,inactive
16,O=P(O)(O)OP(=O)(O)O,inactive
17,CC(C)C(=O)OCCc1ccccc1,inactive
18,C[C@H](CCC(=O)O)[C@H]1CC[C@H]2[C@@H]3C(=O)C[C@@H]4CC(=O)CC[C@]4(C)[C@H]3CC(=O)[C@]12C,inactive
19,O=C(Nc1ccc(Cl)c(Cl)c1)C1CC1,inactive
20,O=C(O)c1cc(Br)c(O)c(Br)c1,inactive
